Our source for the binding signal values is article PMC13541613, “GHT-SELEX demonstrates unexpectedly high intrinsic sequence specificity and complex DNA binding of many human transcription factors”.

Test in all cases: HT-SELEX; 20 mM HEPES pH 7, 140 mM KCl, 5 mM NaCl, 1 mM K2HPO4, 2 mM MgSO4, 100 uM EGTA, ZnSO4, 0.1% Tween20; room temperature, 1 h; high values mean tight binding
Conditions in all cases: protein: ivt; tags: eGFP (N-terminal); dsDNA, one strand shown

For one assay, the target named is ZNF721 full-length (Homo sapiens, UniProt Q8TF20-2 1-923). An outline of the steps: (§1)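 Full-length or DNA-binding-domain forms of a tagged transcription factor were produced in HEK293 lysate or cell-free extract and immobilised on beads. Incubation with a randomized 40-base DNA library ran for 1 h at room temperature in HEPES/KCl low-stringency buffer with Tween20, after which bound DNA was washed, heat-eluted, PCR-amplified over successive cycles and Illumina-sequenced. Binding strength is given as the relative k-mer count in selected reads, higher for tighter binding.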

For a further assay, the target named is ZNF721 DBD1 (Homo sapiens, UniProt Q8TF20-2 29-461). The procedure, abridged: as §1
The target in a further assay is ZNF721 DBD2 (Homo sapiens, UniProt Q8TF20-2 395-923). The procedure, abridged:
as §1

Sequence of ZNF721 DBD2 (Q8TF20 383-911): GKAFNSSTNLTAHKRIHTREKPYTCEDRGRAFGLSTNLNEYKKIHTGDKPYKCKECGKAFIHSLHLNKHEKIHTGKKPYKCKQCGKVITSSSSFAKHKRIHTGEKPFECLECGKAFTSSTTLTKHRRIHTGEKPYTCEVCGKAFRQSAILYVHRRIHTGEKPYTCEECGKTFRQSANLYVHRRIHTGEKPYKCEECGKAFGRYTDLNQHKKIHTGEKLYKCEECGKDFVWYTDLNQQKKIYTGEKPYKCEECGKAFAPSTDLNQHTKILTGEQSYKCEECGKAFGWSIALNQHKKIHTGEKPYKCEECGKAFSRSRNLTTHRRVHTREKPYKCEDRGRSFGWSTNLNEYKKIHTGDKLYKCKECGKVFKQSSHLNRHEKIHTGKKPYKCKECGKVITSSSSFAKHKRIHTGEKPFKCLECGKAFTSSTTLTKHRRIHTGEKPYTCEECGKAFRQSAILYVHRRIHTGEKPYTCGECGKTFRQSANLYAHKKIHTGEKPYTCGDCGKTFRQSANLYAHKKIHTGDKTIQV
Sequence of ZNF721 full-length (Q8TF20 other isoform, or with tags, fused parts or gaps): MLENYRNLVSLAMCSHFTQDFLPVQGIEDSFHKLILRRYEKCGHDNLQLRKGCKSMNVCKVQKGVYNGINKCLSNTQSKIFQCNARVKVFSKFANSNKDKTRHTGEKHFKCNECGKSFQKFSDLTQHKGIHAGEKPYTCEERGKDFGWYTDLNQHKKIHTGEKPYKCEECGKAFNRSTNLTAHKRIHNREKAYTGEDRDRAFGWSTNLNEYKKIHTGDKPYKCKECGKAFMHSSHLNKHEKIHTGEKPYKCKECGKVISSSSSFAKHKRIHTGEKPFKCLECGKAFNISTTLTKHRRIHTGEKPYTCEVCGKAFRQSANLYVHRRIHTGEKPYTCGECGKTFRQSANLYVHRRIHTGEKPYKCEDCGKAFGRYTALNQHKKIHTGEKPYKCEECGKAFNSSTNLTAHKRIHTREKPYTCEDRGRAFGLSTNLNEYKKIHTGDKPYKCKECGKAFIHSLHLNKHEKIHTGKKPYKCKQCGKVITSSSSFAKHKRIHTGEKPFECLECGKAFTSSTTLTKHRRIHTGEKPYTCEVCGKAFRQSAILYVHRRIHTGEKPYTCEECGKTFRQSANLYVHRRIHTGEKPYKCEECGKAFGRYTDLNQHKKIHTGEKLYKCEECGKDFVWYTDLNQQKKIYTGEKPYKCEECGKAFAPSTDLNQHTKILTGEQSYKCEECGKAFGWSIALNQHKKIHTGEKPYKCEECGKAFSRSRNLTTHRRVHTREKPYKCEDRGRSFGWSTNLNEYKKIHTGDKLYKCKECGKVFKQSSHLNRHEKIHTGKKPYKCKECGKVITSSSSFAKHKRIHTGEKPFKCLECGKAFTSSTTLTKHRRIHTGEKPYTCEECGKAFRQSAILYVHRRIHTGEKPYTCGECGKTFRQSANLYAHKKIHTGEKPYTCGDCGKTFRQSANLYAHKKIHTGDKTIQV
Sequence of ZNF721 DBD1 (Q8TF20 17-449): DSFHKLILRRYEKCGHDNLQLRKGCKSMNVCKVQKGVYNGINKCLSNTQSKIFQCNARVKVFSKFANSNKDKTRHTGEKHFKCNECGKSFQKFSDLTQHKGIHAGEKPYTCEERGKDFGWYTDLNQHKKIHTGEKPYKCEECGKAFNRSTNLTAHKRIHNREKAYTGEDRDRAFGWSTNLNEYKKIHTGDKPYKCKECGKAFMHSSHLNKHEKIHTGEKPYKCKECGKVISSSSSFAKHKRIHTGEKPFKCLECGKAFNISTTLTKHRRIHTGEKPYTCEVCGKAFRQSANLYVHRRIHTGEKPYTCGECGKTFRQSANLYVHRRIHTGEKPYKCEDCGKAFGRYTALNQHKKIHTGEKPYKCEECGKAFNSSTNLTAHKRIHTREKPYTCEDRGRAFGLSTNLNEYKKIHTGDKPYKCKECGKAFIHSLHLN

With ATGTATGAAG, the binding signal was found to be 0.263 relative 10-mer count in the assay with ZNF721 full-length and 0.279 relative 10-mer count with ZNF721 DBD1.

As to AAAAGCAGCC, the results for the binding signal with ZNF721 full-length, with ZNF721 DBD1 and in the assay with ZNF721 DBD2 were 0.136 relative 10-mer count, 0.00261 relative 10-mer count and 0.112 relative 10-mer count, respectively.

For CGAAAAAAAA, the values for the binding signal in the assay with ZNF721 full-length, with ZNF721 DBD1 and in the assay with ZNF721 DBD2 were 0.137 relative 10-mer count, 0.0159 relative 10-mer count and 0.0695 relative 10-mer count, respectively.

With CTCCGCCCCC, the binding signal with ZNF721 full-length was 0.11 relative 10-mer count; with ZNF721 DBD1 it was 0.00537 relative 10-mer count.

CCAACCACCC: the binding signal amounted to 0.175 relative 10-mer count in the assay with ZNF721 full-length, 0.00624 relative 10-mer count with ZNF721 DBD1 and 0.00312 relative 10-mer count in the assay with ZNF721 DBD2.

For ATGAAGTGTA, the binding signal in the assay with ZNF721 full-length is 0.376 relative 10-mer count; in the assay with ZNF721 DBD1 it was 0.432 relative 10-mer count.

With AAAAGCTATA, the binding signal with ZNF721 full-length is 0.177 relative 10-mer count; with ZNF721 DBD1, 0.0882 relative 10-mer count.

In the case of AAAGCTATAC, the binding signal with ZNF721 full-length came out at 0.183 relative 10-mer count; in the assay with ZNF721 DBD1, 0.0924 relative 10-mer count.

For the sequence CCCCGACCCC, the binding signal with ZNF721 full-length amounted to 0.24 relative 10-mer count; with ZNF721 DBD1, 0.00789 relative 10-mer count.

As for GAAGTGTATC, the binding signal in the assay with ZNF721 full-length is 0.279 relative 10-mer count; in the assay with ZNF721 DBD1, 0.247 relative 10-mer count.

As to ACTTCATACC, the results for the binding signal with ZNF721 full-length and with ZNF721 DBD1 were 0.377 relative 10-mer count and 0.502 relative 10-mer count, respectively.

Regarding AGCTTCTTTC, the binding signal was 0.151 relative 10-mer count with ZNF721 full-length and 0.125 relative 10-mer count with ZNF721 DBD1.

CTTCATACCA: the binding signal with ZNF721 full-length was 0.116 relative 10-mer count; with ZNF721 DBD1, 0.165 relative 10-mer count.

On to ACTTCATACT, for which the binding signal with ZNF721 full-length is 0.154 relative 10-mer count; with ZNF721 DBD1, 0.27 relative 10-mer count.

On to AGTATGAAGC, for which the binding signal came to 0.167 relative 10-mer count with ZNF721 full-length and 0.232 relative 10-mer count in the assay with ZNF721 DBD1.

CGCCCCCCCC: the binding signal in the assay with ZNF721 full-length came to 0.171 relative 10-mer count; with ZNF721 DBD1, 0.00527 relative 10-mer count.

In the case of CCCCCGGCCC, the binding signal was determined as 0.102 relative 10-mer count in the assay with ZNF721 full-length and 0.00394 relative 10-mer count with ZNF721 DBD1.

For GAAGCTATAC, the binding signal in the assay with ZNF721 full-length was 0.107 relative 10-mer count; with ZNF721 DBD1, 0.143 relative 10-mer count.

Consider CCCGCCCGCC, for which the results for the binding signal with ZNF721 full-length and in the assay with ZNF721 DBD1 were 0.128 relative 10-mer count and 0.0044 relative 10-mer count, respectively.

With CTTCATACCC, the figures for the binding signal with ZNF721 full-length and in the assay with ZNF721 DBD1 were 0.221 relative 10-mer count and 0.363 relative 10-mer count, respectively.

Take CCACCGCCAC: the binding signal amounted to 0.12 relative 10-mer count with ZNF721 full-length, 0.00394 relative 10-mer count in the assay with ZNF721 DBD1 and 0.00599 relative 10-mer count in the assay with ZNF721 DBD2.

As to CCCGCTCCCC, the binding signal with ZNF721 full-length is 0.13 relative 10-mer count; with ZNF721 DBD1, 0.00527 relative 10-mer count.

Turning to ACCCGCCCCC, the values for the binding signal in the assay with ZNF721 full-length and with ZNF721 DBD1 were 0.153 relative 10-mer count and 0.005 relative 10-mer count, respectively.

For CCAGCCCCCC, the binding signal came to 0.131 relative 10-mer count in the assay with ZNF721 full-length and 0.00316 relative 10-mer count in the assay with ZNF721 DBD1.

In the case of CCCCTGCCCC, the results for the binding signal with ZNF721 full-length and with ZNF721 DBD1 were 0.217 relative 10-mer count and 0.00734 relative 10-mer count, respectively.

In the case of CGGTATGAAG, the binding signal came out at 0.108 relative 10-mer count with ZNF721 full-length and 0.15 relative 10-mer count in the assay with ZNF721 DBD1.

Take AGCTTCATAC: the binding signal with ZNF721 full-length came out at 0.196 relative 10-mer count; with ZNF721 DBD1 it was 0.296 relative 10-mer count.

Regarding CCCGCACCCC, the values for the binding signal with ZNF721 full-length and in the assay with ZNF721 DBD1 were 0.193 relative 10-mer count and 0.00784 relative 10-mer count, respectively.

Regarding GCTTCATACC, the binding signal in the assay with ZNF721 full-length came to 0.229 relative 10-mer count; in the assay with ZNF721 DBD1, 0.354 relative 10-mer count.

AACCCACCCC: the binding signal with ZNF721 full-length is 0.143 relative 10-mer count; with ZNF721 DBD1, 0.00596 relative 10-mer count.

As to AAGAAGCTAT, the values for the binding signal with ZNF721 full-length and with ZNF721 DBD1 were 0.144 relative 10-mer count and 0.16 relative 10-mer count, respectively.

Turning to AAGCTATACC, the binding signal in the assay with ZNF721 full-length is 0.227 relative 10-mer count; with ZNF721 DBD1 it was 0.155 relative 10-mer count.

On to AACCCCCACC, for which the binding signal in the assay with ZNF721 full-length is 0.108 relative 10-mer count; in the assay with ZNF721 DBD1, 0.00495 relative 10-mer count.

Consider ACTTCATACA, for which the binding signal is 0.358 relative 10-mer count in the assay with ZNF721 full-length and 0.393 relative 10-mer count with ZNF721 DBD1.

In the case of CCCAGCCCCC, the binding signal worked out at 0.163 relative 10-mer count in the assay with ZNF721 full-length and 0.00518 relative 10-mer count with ZNF721 DBD1.

On to CCCCGGCCCC, for which the binding signal in the assay with ZNF721 full-length is 0.12 relative 10-mer count; in the assay with ZNF721 DBD1 it was 0.00358 relative 10-mer count.

As for CCCCCCCCCC, the results for the binding signal in the assay with ZNF721 full-length and in the assay with ZNF721 DBD1 were 0.116 relative 10-mer count and 0.00358 relative 10-mer count, respectively.

Turning to CGCCGCCCCC, the binding signal with ZNF721 full-length is 0.138 relative 10-mer count; with ZNF721 DBD1 it was 0.00518 relative 10-mer count.
